This is a sample that favours compounds with a hit; in the whole collection about 4% have one here.
Rv3671c inh – Rv3671c serine protease inhibitors, primary screen, biochemical, fluorescence polarization, M. tuberculosis H37Rv; AID 2606, 2010; inhibition, % at 5.96 µM; P9WHR9; actives 0.048% (n = 320,000); in the data active = inhibition above about 38%;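 note: extracellular domain of Rv3671c used as enzyme; 0% = enzyme with DMSO and 100% = no enzyme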
GDH-TPI inh – GDH-TPI coupling enzyme inhibitors, primary screen, artefact control for M. tuberculosis FBA inhibitor project, biochemical, absorbance, full deck. AID 588335, 2011. GDH-TPI coupled enzyme counterscreen, NADH absorbance. actives 1.2% (n = 360,000). inhibition, % at 4.8 µM; in the data active = inhibition above about 30%;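 note: 0% = DMSO wells and 100% = wells lacking the enzyme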
Mtb betalactam – beta-lactam sensitization of Mtb H37Rv, H37Rv | M. tuberculosis H37Rv growth with meropenem, percent inhibition | inhibition, % at 25 µM | actives 0.27% (n = 330,000); call rule not given here;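 note: growth measured after seven days incubation then overnight dye step; 0% = bacteria only wells and 100% = bacteria with antibiotic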
Mtb FBA inh – Mtb FBA enzyme inhibitors, primary screen, biochemical, fluorescence, strain H37Rv | Fructose-bisphosphate aldolase (Mycobacterium tuberculosis (strain ATCC 25618 / H37Rv)), … | purified M. tuberculosis FBA, fluorescence read-out | inhibition, % at 1 µM | actives 2.3% (n = 360,000) | AID 588726, 2011; in the data active = inhibition above about 27%;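 note: 0% = vehicle and 100% = reference inhibitor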
Target sequence (P9WQA3 whole entry, looked up): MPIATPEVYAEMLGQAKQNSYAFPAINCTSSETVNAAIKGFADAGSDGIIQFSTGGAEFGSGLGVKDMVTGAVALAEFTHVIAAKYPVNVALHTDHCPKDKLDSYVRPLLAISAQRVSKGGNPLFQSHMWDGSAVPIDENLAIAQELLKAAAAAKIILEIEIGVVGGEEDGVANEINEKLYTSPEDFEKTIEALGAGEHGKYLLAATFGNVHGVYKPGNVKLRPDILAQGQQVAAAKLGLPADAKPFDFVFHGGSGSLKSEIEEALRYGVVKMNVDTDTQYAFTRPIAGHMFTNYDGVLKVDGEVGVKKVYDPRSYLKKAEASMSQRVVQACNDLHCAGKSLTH
Mtb UGM inh – M. tuberculosis UGM enzyme inhibitors, primary screen, biochemical, fluorescence polarization, single point; inhibition, % at 10 µM; actives 0.06% (n = 320,000); UDP-galactopyranose mutase (Mycobacterium tuberculosis (strain ATCC 25618 / H37Rv)), …; purified UGM, fluorescence polarization probe displacement; AID 504406, 2011; in the data active = inhibition above about 10%, passing the limit was not always enough; inconclusive = no clear call, values can overlap the other calls
RecA intein inh – Mtb RecA intein splicing inhibitors, primary screen, biochemical, fluorescence, HTS | cell-free RecA intein splicing | inhibition, % (no concentration beside the values) | actives 0.75% (n = 290,000); in the data active = inhibition above about 30%; inconclusive = no clear call, values can overlap the other calls;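 note: 0% = vehicle wells and 100% = reference inhibitor control wells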
The depositor's hits bear a star.

Results for O=C1N/C(=N\N=C\c2ccco2)SC1Cc1ccccc1[N+](=O)[O-] (stereo not drawn) ?
Rv3671c inh: 5; GDH-TPI inh: 38*; Mtb betalactam: 21; Mtb FBA inh: -2; Mtb UGM inh: 0; RecA intein inh: 3

Results for COc1ccc(N2CCN(C(=O)CSc3ncccc3-c3nc4ccccc4[nH]3)CC2)cc1 ?
Rv3671c inh: -9; GDH-TPI inh: -4; Mtb betalactam: -11; Mtb FBA inh: 13; Mtb UGM inh: 0; RecA intein inh: 1

How did O=c1c2ccccc2nc(COc2ccccc2)n1/N=C/c1ccc(O)c(O)c1 do in these assays?
Rv3671c inh: -6; GDH-TPI inh: 34*; Mtb betalactam: 1; Mtb FBA inh: 4; Mtb UGM inh: 1; RecA intein inh: 3

What do the screens show for `O=C(Nc1ccccc1NC(=O)c1ccco1)c1ccco1`?
Rv3671c inh: 5; GDH-TPI inh: 4; Mtb betalactam: inconclusive; Mtb FBA inh: 0; Mtb UGM inh: -2; RecA intein inh: 0

How did Cc1ccccc1N(C(=O)c1snc(C(N)=O)c1N)C(C(=O)NCC1CCCO1)c1ccc(N(C)C)cc1 (stereo not drawn) do in these assays?
Rv3671c inh: 2; GDH-TPI inh: 10; Mtb betalactam: 0; Mtb FBA inh: 3; Mtb UGM inh: 0; RecA intein inh: 1

Results for CC(=O)Nc1ccc(C(=O)N2CC(=O)NC(=O)C2)cc1 ?
Rv3671c inh: 3; GDH-TPI inh: 20; Mtb betalactam: 9; Mtb FBA inh: 2; Mtb UGM inh: -1; RecA intein inh: 1

Results for CCCCCC(=O)N1C[C@@H](n2cc(C3CC3)nn2)[C@H](O)C[C@@H]1c1ccc(C)cc1 ?
GDH-TPI inh: 6; Mtb FBA inh: -3

How did COc1ccc(-n2nc(C(=O)NCC(=O)N3CCC(C)CC3)c3ccccc3c2=O)c(OC)c1 do in these assays?
Rv3671c inh: -4; GDH-TPI inh: -2; Mtb betalactam: -5; Mtb FBA inh: 2; Mtb UGM inh: 1; RecA intein inh: 1

What do the screens show for `COC(=O)C1=C(SC)N(c2ccc(OC)cc2)C(c2ccccc2)CC1=O` (stereo not drawn)?
Rv3671c inh: -1; GDH-TPI inh: 33*; Mtb betalactam: -5; Mtb FBA inh: 0; Mtb UGM inh: 3; RecA intein inh: -3

Results for NC(=O)c1cccc(-c2cccc3nccn23)c1 ?
GDH-TPI inh: 2; Mtb FBA inh: 2

What do the screens show for `CCCCCN(C(=O)CCC(=O)OCc1ccccc1C(F)(F)F)c1c(N)n(CCCC)c(=O)[nH]c1=O`?
Rv3671c inh: -1; GDH-TPI inh: 8; Mtb betalactam: -4; Mtb FBA inh: 4; Mtb UGM inh: -1; RecA intein inh: 3

What do the screens show for `O=C(c1ccc(Cl)cc1)C1CCCN(C(=O)c2csnn2)C1` (stereo not drawn)?
Rv3671c inh: 2; GDH-TPI inh: 5; Mtb betalactam: 0; Mtb FBA inh: -1; Mtb UGM inh: -2; RecA intein inh: 2

Results for Cc1ccc2nc(-c3ccc(NS(=O)(=O)c4ccc(F)cc4)cc3)sc2c1 ?
Rv3671c inh: -248; GDH-TPI inh: 37*; Mtb betalactam: 7; Mtb FBA inh: active; Mtb UGM inh: -1; RecA intein inh: 10

What do the screens show for `Cc1cc(/C=C(\C#N)C(N)=O)c(C)n1-c1ccc(N2CCOCC2)c([N+](=O)[O-])c1`?
Rv3671c inh: -6; GDH-TPI inh: 38*; Mtb betalactam: -4; Mtb FBA inh: -2; Mtb UGM inh: 3; RecA intein inh: -1

How did O=C(CCC1COc2ccccc2O1)Nc1ccc(Cl)cn1 (stereo not drawn) do in these assays?
Rv3671c inh: 0; GDH-TPI inh: 0; Mtb betalactam: -16; Mtb FBA inh: 2; Mtb UGM inh: 0

What do the screens show for `COc1ccc(NC(=O)c2cc(S(=O)(=O)N3CCCCC3)ccc2N2CCCCC2)cn1`?
Rv3671c inh: 5; GDH-TPI inh: 8; Mtb betalactam: -9; Mtb FBA inh: 3; Mtb UGM inh: 0; RecA intein inh: 10

What do the screens show for `Nc1nc(=S)c2[nH]c(=S)[nH]c2[nH]1`?
GDH-TPI inh: 18; Mtb FBA inh: 0

How did O=c1c2ccccc2oc2cc(NCCCN3CCOCC3)ccc12 do in these assays?
Rv3671c inh: 4; GDH-TPI inh: 22; Mtb betalactam: -4; Mtb FBA inh: active; Mtb UGM inh: 3; RecA intein inh: -495

Results for COC(=O)Cc1c(C)c2ccc(OCc3nn[nH]n3)cc2oc1=O ?
Rv3671c inh: -8; GDH-TPI inh: 17; Mtb betalactam: -12; Mtb FBA inh: 189*; Mtb UGM inh: -2; RecA intein inh: -1

Results for O=C(NC1CCCC1)c1cc2cc(Br)ccc2o1 ?
Rv3671c inh: -3; GDH-TPI inh: 0; Mtb betalactam: 2; Mtb FBA inh: 1; Mtb UGM inh: -1; RecA intein inh: 2

How did COc1ccc(/C=C2\SC(=O)N(CCC(=O)N3CCN(C)CC3)C2=O)cc1 do in these assays?
Rv3671c inh: -5; GDH-TPI inh: 41*; Mtb betalactam: 6; Mtb FBA inh: -1; Mtb UGM inh: -1; RecA intein inh: 2

Results for COc1ccc(/C=C2\SC(=O)N(CC(=O)NNC(=O)c3ccccc3O)C2=O)cc1 ?
Rv3671c inh: -20; GDH-TPI inh: 33*; Mtb betalactam: 4; Mtb FBA inh: -1; Mtb UGM inh: 0; RecA intein inh: -5

Results for N#CC1=C(N)Oc2n[nH]c(-c3ccc(F)cc3)c2C1c1ccncc1 (stereo not drawn) ?
Rv3671c inh: -3; GDH-TPI inh: 2; Mtb betalactam: -6; Mtb FBA inh: 1; Mtb UGM inh: -1; RecA intein inh: 62*

How did Cc1onc(-c2ccccc2Cl)c1C(=O)N(Cc1ccccc1)C(C)C do in these assays?
Rv3671c inh: 3; GDH-TPI inh: 5; Mtb betalactam: 5; Mtb FBA inh: 4; Mtb UGM inh: 2; RecA intein inh: 1

What do the screens show for `Clc1cc(Br)ccc1OCCCNCc1ccccc1`?
Rv3671c inh: 4; GDH-TPI inh: -4; Mtb betalactam: 90; Mtb FBA inh: -3; Mtb UGM inh: 3; RecA intein inh: 6

How did Cc1cccc(NS(=O)(=O)c2cc3c(cc2C)N(C)CCO3)c1 do in these assays?
Rv3671c inh: -2; GDH-TPI inh: 2; Mtb betalactam: 0; Mtb FBA inh: -1; Mtb UGM inh: -2; RecA intein inh: 1
